This passage reports inhibition results from PubChem BioAssay AID488841 (Sanford-Burnham Center for Chemical Genomics, 2010).

Screen size: about 1,400 compounds; about 380 (27%) were called active. Some of the results follow. Values without a mark were called inactive.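 How the source made its calls: active means mean inhibition above 50% across duplicate retests at 10 µM; inactive means the rest.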

This assay can be described thus: inhibition of NALP1/ASC/caspase-1 reporter signal in yeast, confirmation, NALP1 inhibitor project, S. cerevisiae, luminescence, single concentration (AID 488841).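 Further: plate controls were DMSO in galactose medium for no effect and cells in plain SD medium for full effect.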 Particulars: S. cerevisiae NALP1/ASC/Caspase-1 reporter, beta-gal luminescence; at 10 µM; active compounds read high.
Take `Cn1nc(NC(=O)C(C)(C)C)c2c(F)cccc21`: the inhibition was 8.45%.
Consider `CCCCCC(=O)Nc1ccc2oc(-c3cccnc3)nc2c1`, for which the inhibition was 44.2%.
As for `COc1ccc(-c2nc(N)n(S(=O)(=O)c3ccc(C)cc3)n2)cc1`, the inhibition was 44.7%.
Turning to `CCOC(=O)CCCNC(=O)COC(=O)c1ccc(O)cc1`, the inhibition is 23.1%.
`O=C1CCCc2ccccc2N1Cc1ccc(Cl)cc1Cl`: the inhibition is 28.2%.
For the compound `Cc1ccc(/C(N)=N/OC(=O)c2ccc3c(c2)OCO3)cc1`, the inhibition is 77.3% (active).
With `CCc1ccc(OCCCC(=O)Nc2cccc(C(=O)O)c2)cc1`, the inhibition was 27.1%.
In the case of `CN(C)CCCN(C(=O)c1sc2ccccc2c1Cl)c1nc2ccc(F)cc2s1`, the inhibition was 45.3%.
On to `CCn1c(C(=O)N2CCc3ccccc3C2)cc2oc3ccccc3c21`, for which the inhibition was 32.4%.
`O=C(Cn1nnc2ccccc21)OCC(=O)c1ccc(Cl)cc1`: the inhibition is 40.5%.
Regarding `COCCN=C1Sc2nc3ccc(C)cc3cc2CN1Cc1ccco1`, the inhibition was 45.9%.
For the compound `O=S(=O)(Nc1cc(Sc2cccc3cccnc23)c(O)c2ccccc12)c1ccc(F)cc1`, the inhibition is 56.7% (active).
Consider `O=C(Nc1ccc(Cl)c(Cl)c1)Oc1ccc(NC(=O)c2ccco2)cc1`, for which the inhibition was 52.8% (active).
`O=C(c1ccccc1)c1ccc(OCC(O)CNC2CCCc3ccccc32)cc1` (stereo unspecified): the inhibition is 32.6%.
For the compound `CCOc1cc(-c2c(C)c(C)nc(N)c2C#N)ccc1O`, the inhibition was 30.4%.
Take `O=C(COC(=O)CCSc1ccccc1)NCc1ccccc1Cl`: the inhibition was 22.2%.
In the case of `CC(=O)OCC(=O)[C@H]1CC[C@H]2[C@@H]3CC=C4C[C@@H](O)CC[C@]4(C)[C@H]3CC[C@]12C`, the inhibition was 4.15%.
On to `O=C(CON=C1c2ccccc2-c2ccccc21)NC12CC3CC(CC(C3)C1)C2`, for which the inhibition is 30.6%.
As for `CN1CCN(C2=C(Cl)C(=O)C(c3cnc(N4CCCCC4)s3)=C(Cl)C2=O)CC1`, the inhibition is 29.9%.
Consider `CN1C/C(=C/c2ccncc2)C(=O)/C(=C/c2ccncc2)C1`, for which the inhibition is 13.2%.
Consider `CCC(C)c1ccccc1NC(=O)CN1CCN(C/C=C/c2ccccc2)CC1` (stereo unspecified), for which the inhibition was 46.3%.
With `Fc1ccc(Nc2ccnc(Nc3ccc(F)cc3)n2)cc1`, the inhibition was 29.5%.
With `CCCCOc1ccc(CSC2=NCCN2)cc1[N+](=O)[O-]`, the inhibition was 43.9%.
As for `COc1ccc2c(c1)O/C(=C\c1sccc1C)C2=O`, the inhibition is 65.4% (active).
Then `O=C(Nc1cccc(O)c1)c1noc2c1CCc1ccccc1-2`, with 75.4% (active).
Then `CCn1ncc([N+](=O)[O-])c1C(=O)Nc1ccc(C(=O)N2CCCCC2)cc1`, with 32.5%; and `Cc1ccc(N2C(=O)CC(Sc3ccccc3C(=O)O)C2=O)cc1` (stereo unspecified), with 40.4%; and `Clc1ccc(Nc2ccc(NCc3ccccc3)nn2)cc1`, with 75.7% (active).
In the case of `Brc1ccc2c(c1)OCCOCCOc1cc(Br)ccc1OCCOCCOCCO2`, the inhibition is 59.6% (active).
Then `CCOC(=O)C[N+](CC)(CC)CC#Cc1ccccc1`, with 15.1%; and `O=C(c1ccc(F)cc1)c1cn(Cc2ccc(F)cc2)c2cc3c(cc2c1=O)OCCO3`, with 26.4%; and `CCN(CC)c1ccc(/C=C2/SC(=O)N(C(C)C)C2=O)o1`, with 65.5% (active).
In the case of `O=C(/C=C/c1ccccc1)N1CCC(c2ccccc2)C1` (stereo unspecified), the inhibition is 54% (active).
For the compound `O=C(CSc1nc(-c2ccccc2)cs1)Nc1cccc([N+](=O)[O-])c1`, the inhibition was 47.1%.
With `CCCCN(Cc1ccccc1)C(=O)C1CCN(Cc2sccc2C)CC1`, the inhibition was 40.8%.
For `CC1CCCCC1NC(=O)/C(C#N)=C/c1ccccc1F` (stereo unspecified), the inhibition is 39.8%.
As to `Cc1nc(/N=C(\N)NC(=O)N2c3ccccc3Sc3ccccc32)nc2ccccc12`, the inhibition is 44.3%.
Take `COc1cccc(CN(C)CC(=O)Nc2cccc(S(N)(=O)=O)c2)c1OC`: the inhibition is 33.9%.
`CCOC(=O)n1c(=O)n(Cc2ccccc2)c2ccccc21`: the inhibition was 25.8%.
Regarding `OCCNc1c2ccccc2nc2c(F)c(F)c(F)c(F)c12`, the inhibition was 34.6%.
As for `CCCn1nc(NC(=O)c2ccccn2)c2cc3cc(C)ccc3nc21`, the inhibition was 13.2%.
With `Cc1ccc(C)c(NC(=O)CSc2nnc(-c3ccccc3)o2)c1`, the inhibition is 32.8%.
Then `CC1(C)CC(=O)c2c(-c3cccs3)n[nH]c2C1`, with 38.8%; and `CN(C)c1ccc(/C=N/NC(=O)c2nnn(-c3nonc3N)c2CN(C)c2ccccc2)cc1`, with 25.6%; and `O=C(c1ccc(Br)s1)N1CCN(C/C=C/c2ccccc2)CC1`, with 50.6% (active).
`CC(C)Oc1ccc(OCCNC2CCCC2)cc1`: the inhibition is 35.8%.
Consider `CC(CC(=O)Nc1cccc(Cl)c1)c1ccccc1` (stereo unspecified), for which the inhibition is 42.7%.
On to `NCCS`, for which the inhibition is 55.1% (active).
The value for `CC1CC(C)CN(S(=O)(=O)c2ccc(C(=O)NCc3ccc4c(c3)OCO4)cc2)C1` (stereo unspecified) was 24.1%; that for `O=C(CCN1CCc2ccccc2C(c2ccccc2)C1)c1ccc2c(c1)OCCO2` (stereo unspecified) was 30%.
With `Nc1[nH]ncc1N=Nc1ccc(Cl)cc1`, the inhibition was 56.7% (active).
For the compound `Cc1ccc(CSCCNC(=O)CSCc2ccc([N+](=O)[O-])cc2)cc1`, the inhibition was 59.9% (active).
On to `CCCOc1ccc(OCCSc2ncccn2)cc1`, for which the inhibition is 39.4%.
Consider `CCc1cccc2c(C(=O)COC(=O)c3ccc([N+](=O)[O-])s3)c[nH]c12`, for which the inhibition was 91.5% (active).
On to `c1ccc(-c2noc(-c3ccccc3-c3ccccc3)n2)cc1`, for which the inhibition was 23.8%.
For `CCOC(=O)c1cc(-c2ccccc2)n(CCC(=O)N2CCN(c3ccccn3)CC2)c1C`, the inhibition was 39.2%.
Then `CNC(=O)c1nnsc1S(=O)(=O)c1ccc(Cl)cc1`, with 86.2% (active).
In the case of `Cc1onc(-c2ccccc2Cl)c1C(=O)N1C=CC(C(F)(F)F)=NCC1`, the inhibition was 65.7% (active).
As to `Cc1ccc(C(=O)c2no[n+]([O-])c2C(=O)c2ccc(C)cc2)cc1`, the inhibition is 58.2% (active).
Consider `O=C(COc1ccc(Br)cc1Br)NC(=S)Nc1cccc(CO)c1`, for which the inhibition was 29.1%.
Turning to `CCCCOC(=O)Oc1ccc2c(=O)c(Oc3cc(C)cc(C)c3)coc2c1`, the inhibition is 45.8%.
`c1ccc(Nc2ccccn2)cc1`: the inhibition was 27.3%.
Regarding `COc1ccccc1N1CCN(CCCCOc2cccc3ccccc23)CC1`, the inhibition was 62.8% (active).
Take `CCC(=O)N(Cc1cc2c(C)ccc(C)c2[nH]c1=O)C1CCCCC1`: the inhibition was 27.1%.
Regarding `CCc1ccc(NCc2nc(-c3ccccc3)no2)cc1`, the inhibition was 46.7%.
Regarding `CN1/C(=C\C(=O)Nc2ccc(Cl)cc2)C(C)(C)c2ccccc21`, the inhibition is 42.2%.
In the case of `CCCCCCCCNC(C)C(O)c1ccc(SC(C)C)cc1` (stereo unspecified), the inhibition was 46.5%.
On to `COC(=O)COc1ccc(S(=O)(=O)NCCC2=CCCCC2)cc1Cl`, for which the inhibition is 28.2%.
The value for `O=C(CCC1CCCCC1)N1CCN(Cc2ccc3c(c2)OCO3)CC1` was 59.6% (active).
Regarding `Cc1nc2cc(C(=O)NCc3ccc4c(c3)OCO4)ccc2n1-c1ccc(Br)cc1`, the inhibition is 43.1%.
Consider `O=C(NCCN1C(=O)S/C(=C\c2cccnc2)C1=O)c1cccc(OC(F)F)c1`, for which the inhibition is 39.6%.
Consider `C/C(=C(\C#N)C(=O)NCc1ccccc1)N(C)C`, for which the inhibition was 33.3%.
For `CCOC(=O)c1ccc(NC(=O)c2nccnc2C(=O)O)cc1`, the inhibition was 18.4%.
`O=C(NCCCn1ccnc1)c1ccc(Br)o1`: the inhibition was 22.2%.
The value for `COC(=O)c1sccc1NC(=O)c1csc(C)c1` was 54% (active); that for `CN(C)CCNC=C(C(=O)Nc1ccc(Cl)cc1Cl)C(=O)Nc1ccc(Cl)cc1Cl` was 38.9%.
For the compound `CC(/C=N/NC(=O)CCn1nnc2ccccc21)=C\c1ccccc1`, the inhibition was 38.2%.
In the case of `NC(=O)c1ncc(C(F)(F)F)cc1Oc1ccc(C(F)(F)F)cc1`, the inhibition was 28.9%.
The value for `CCC(C)(C)NCC(=O)Nc1ccc(OC(F)(F)F)cc1` was 36.4%; that for `O=C(c1ccc(Cl)c([N+](=O)[O-])c1)N(c1ccccn1)c1ccccn1` was 24.1%; that for `CC1CCN(CCOc2ccc(Cl)c(Cl)c2)CC1` was 43.7%.
With `O=C(CCl)NC(=O)NC12CC3CC(CC(C3)C1)C2`, the inhibition is 32.7%.
Consider `COc1ccccc1C/C(N)=N/OC(=O)c1cccc([N+](=O)[O-])c1C`, for which the inhibition was 37.2%.
The value for `O=S(=O)(Nc1ccc(-n2cccc2)cc1)c1ccc(Cl)cc1Cl` was 52.4% (active); that for `CSc1ccc(CN(C)CC(=O)Nc2ccc(C)cc2Br)cc1` was 47.1%.
For the compound `Cc1cccc(NC2=C(Cl)C(=O)OC2NC(=O)c2ccccc2)c1` (stereo unspecified), the inhibition is 7.1%.
Regarding `O=[N+]([O-])c1ccc(OCC(O)CN2CCN(c3ccccc3F)CC2)cc1` (stereo unspecified), the inhibition is 55.2% (active).
Consider `O=C(Oc1cccc2cccnc12)c1ccc(N2C(=O)C3C4CCC(C4)C3C2=O)cc1` (stereo unspecified), for which the inhibition was 31%.
Consider `CCOC(=O)C(=CNNc1ccsc1C(=O)OC)C(=O)OCC`, for which the inhibition is 37.1%.
For the compound `O=C(NC1CCCC1)C(c1ccccn1)N(C(=O)c1csnn1)C1CC1` (stereo unspecified), the inhibition was 18.6%.
For the compound `COC(=O)c1ccccc1SC1CC(=O)N(c2ccccc2)C1=O` (stereo unspecified), the inhibition was 40.2%.
Consider `CCCc1ccc(-c2c(C)sc(N)c2C#N)cc1`, for which the inhibition is 39%.
For the compound `CCC(C)NCCOc1cccc(Br)c1` (stereo unspecified), the inhibition was 26.1%.
The value for `CCOc1cc(CNC2CCCC2)cc(Cl)c1OCc1ccc(F)cc1` was 50.7% (active); that for `O=S(=O)(Cc1cc(Sc2ccccc2)nc(-c2ccccc2)n1)c1ccccc1` was 19.4%; that for `C#CCCCCCCC#CCN(C)C` was 28.6%.
With `O=C(COC(=O)/C=C/c1cccs1)Nc1nc(-c2ccccc2)cs1`, the inhibition was 13.8%.
Then `COC(=O)N/N=C/c1ccc(-c2cccc(Cl)c2)o1`, with 68.8% (active).
The value for `CCOC(=O)C1CCCCN1Cc1cccc(F)c1` (stereo unspecified) was 19.9%.
With `O=C(COC(=O)c1cccs1)Nc1nc(-c2ccccc2)cs1`, the inhibition is 34%.
Regarding `CC[n+]1c(/C=C/N(C)c2ccccc2)n(-c2ccccc2)c2ccc(-c3nc4ccccc4s3)cc21`, the inhibition is 55.8% (active).

As usually defined, the inhibition is the drop in the measured response relative to a control, in per cent.
